Compounds with a hit are over-represented: about 3.6% of the library has one in this group of screens.
mHTT-CaM PPI inh: disrupts binding of mutant huntingtin to calmodulin; AlphaScreen His-mHTT/GST-CaM binding, luminescence; P42858; inhibition, % at 15 µM; actives 3.6% (n = 190,000);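 also: 0% = both proteins with DMSO and 100% = one protein alone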
Pf apPOL inh: Pf-apPOL DNA polymerase inhibition. inhibition, % at 10 µM. Recombinant Pf-apPOL, molecular beacon fluorescence, 1.5 h. actives 0.25% (n = 210,000)
* = called active by the depositor; i = inactive; nt = not tested or not shown; ! = not confirmed by another sample. Rule as the data show it: active = inhibition above about 50%; inactive = the rest.

SMILES | mHTT-CaM PPI inh | Pf apPOL inh
COc1ccc(CNC(=O)C2CCN(c3cnc4ccccc4n3)CC2)cc1 | -8.0 | -10.3
CCCC(=O)Nc1ccc(NC(=O)c2cc(I)ccc2Cl)cc1 | -3.8 | -0.8
Cc1cccc(NC(=O)N2CCc3[nH]cnc3C2c2ccncc2)c1 (centres undefined) | -5.7 | -1.0
Cc1ccc(CN2C(=O)CCc3c(C)nc(-c4ccncc4)nc32)o1 | 71.4* | 9.3
CC(=O)N1CCc2nc3cc(-c4ccccc4Cl)[nH]n3c(=O)c2C1 | -1.8 | 1.7
CCSc1sc(CN(C)C)cc1/C=N/O | i | nt
COc1cccc(C2C=C(c3ccc(Br)cc3)Nc3nnnn32)c1OC (centres undefined) | 2.0 | -3.4
O=C1C2N=NN(c3ccccc3)C2C(=O)N1c1ccc2c(c1)CCC2 (centres undefined) | -6.3 | -1.4
c1ccc(Nc2nc(-c3ccccn3)cs2)nc1 | 100.2* | -0.5
CCOc1ccc(/C=C2\N=C(c3cc(Cl)ccc3Cl)OC2=O)cc1 | 2.0 | -0.7
O=C(Nc1cc2cc(Br)ccc2oc1=O)C1CCCCC1 | 0.0 | 43.0
CC1(C)CC(=O)C2=C(C1)c1c(ccc3ncccc13)NC2c1ccc(Br)cc1 (centres undefined) | 25.0 | 3.0
CC1CCN(C(=O)c2ccc3c(c2)CC(=O)N3Cc2ccc(F)cc2)CC1 | 14.7 | -6.4
COc1ccc(-c2c3c(=O)n(C)c(=O)n(C)c3cn2C2CCCCC2)cc1 | 33.0 | 67.0*
CCN1CCN(c2ncc3c(n2)CCN(Cc2ccccc2F)C3)CC1 | 56.3* | -3.1
Cc1ccc(C(NC(=O)Cc2cc3ccccc3[nH]2)C(=O)Nc2ccc3c(c2)OCCO3)cc1 (centres undefined) | 53.0* | -4.7
COc1ccc(C(=O)N2CCc3nc4cc(-c5ccccc5)[nH]n4c(=O)c3C2)c(OC)n1 | -2.5 | -1.1
O=S(=O)(c1ccc(NCCC2=CCCCC2)nn1)C1CCCCC1 | -0.4 | -4.3
CCOC(=O)c1csc(NC(=O)c2sc3ccccc3c2Cl)n1 | -8.8 | 1.3
O=C(NCc1n[nH]c(=O)c2ccccc12)c1cccc2ccccc12 | -8.2 | -2.3
CC(C)CNC(=O)C1CCN(Cc2ccc(F)cc2)CC1 | -4.1 | -1.1
O=C(CN1C(=O)C(c2ccccc2)=NC12CCCC2)Nc1ccc(F)c(F)c1 | 4.9 | -10.2
COc1cccc(CNC(=O)C2(C)CCCN(C(=O)C3CCCCC3)C2)c1 (centres undefined) | -8.0 | -4.7
O=C(CCn1c(=O)[nH]c2ccsc2c1=O)NCCC1=CCCCC1 | -5.0 | -1.1
COc1ccc(C(=O)Nc2c3c(nn2-c2cccc(Cl)c2)CSC3)cc1OC | 57.0* | -4.9
SMILES | mHTT-CaM PPI inh | Pf apPOL inh
COc1ccc(CNC(=O)C2CCN(c3c(C#N)cnc4ccc(C)cc34)CC2)cc1 | 7.0 | -2.3
COc1ccccc1CNC(=O)CN(c1cccc(Cl)c1C)S(=O)(=O)c1ccccc1 | -1.4 | -9.4
O=C(Cn1ccc2c(=O)[nH]ccc21)Nc1cccc(Cl)c1 | 21.1 | 78.6*
Fc1ccc(-c2nc(-c3cn(-c4cccc(F)c4)nn3)no2)cc1 | 0.3 | 1.3
O=C(Cc1ccccc1)Nc1cccc(NC(=O)c2ccc(Cl)cc2Cl)c1 | 25.7 | 6.2
Clc1ccc(N2Cc3ccccc3C2)cc1Cl | 87.0* | -2.0
CCN(CC)Cc1cc(Cl)c2cccnc2c1O | 100.0* | 0.0
CC(CCC(=O)N=Nc1c(O)[nH]c2c(Cl)cc(Cl)cc12)C1CCC2C3C(O)CC4CC(O)CCC4(C)C3CCC12C (centres undefined) | 66.9* | 0.1
Cc1ccc(C2CC(c3ccccc3)n3nnnc3N2)cc1 (centres undefined) | 9.0 | 1.5
CC(=O)C1=C(C)NC(SCC(=O)c2cccc(Br)c2)=C(C#N)C1c1cccnc1 (centres undefined) | 3.4 | -6.2
COc1ccc(C2=NN(C(=O)CN(C)C(C)=O)C(c3ccc(C)cc3)C2)cc1 (centres undefined) | 23.0 | -8.2
COc1cccc(CN2COc3ccc4c(=O)c(-c5ccccc5)coc4c3C2)c1 | 15.1 | -4.4
Cc1ccc(CNC(=O)CN(C)S(=O)(=O)c2ccc3[nH]c4c(c3c2)CCCC4)cc1 | 32.5 | -0.8
CN1CC=C2C(C#N)=C(N)C(C#N)(C#N)C(c3cccc(Cl)c3)C2C1 (centres undefined) | 9.0 | -2.7
O=C(NCCc1ccccc1)C1CCc2sc(C(=O)N3CCCC3)cc2C1 (centres undefined) | -0.6 | -1.5
O=C(O)CC1CCCCO1 (centres undefined) | 0.6 | nt
COc1ccccc1C1CC(c2ccc(C)c(C)c2)=NN1C(=O)CN(C)C(C)=O (centres undefined) | 65.6* | -4.9
O=C(CN1CCN(c2ccccc2)CC1)NC1C2CC3CC(C2)CC1C3 (centres undefined) | 40.4 | -5.7
CN(Cc1ccccc1)S(=O)(=O)c1ccc2[nH]c3c(c2c1)CCCC3 | 70.6* | -3.8
O=C1CCC(=O)N1c1nc2n(n1)C(c1ccccc1)C=C(c1ccc(Cl)cc1)N2 (centres undefined) | 77.0* | 9.5
Cc1ccccc1CNC(=O)C1(C)Oc2cccnc2N(C)C1=O (centres undefined) | 3.5 | 1.8
Cc1cccc(NC(=O)N2CCCC2c2ccccc2C)c1 (centres undefined) | -8.0 | -5.0
COCC(=O)Nc1ccc2c(c1)CN(C(=O)c1ccccc1)CC2 | 2.5 | 1.5
CC(C)Oc1ccc(C(=O)N2CCCCC2CCN2CCOCC2)cc1 (centres undefined) | -1.4 | -5.9
Cc1sc(N)nc1-c1c[nH]c2ccccc12 | 94.5* | -11.6
SMILES | mHTT-CaM PPI inh | Pf apPOL inh
N#Cc1ccc(Oc2ccc(N)cc2)cc1 | 0.3 | -4.2
CCOc1cc(/C=C2/SC(=Nc3cccc(C(=O)O)c3)NC2=O)ccc1OC | 51.0* | -4.1
Cc1cccnc1Nc1nc(-c2ccc(O)cc2O)cs1 | 100.0* | -14.5
Cc1[nH]nc2nc(SCC(=O)N3CCCC3)n(-c3cccc(Cl)c3)c(=N)c12 | 46.0 | -7.8
COc1cc(/C=C2\SC(=O)N(c3ccccc3)C2=O)cc(Br)c1O | 8.0 | -6.2
COc1ccc(-c2cc(C(F)(F)F)n3ncc(C(=O)NC(C)(C)C)c3n2)cc1OC | -4.0 | -7.3
CC(O)(CNC(=O)C(=O)Nc1cccc(N2CCCC2=O)c1)c1cccs1 (centres undefined) | -7.3 | -5.5
COc1ccc(N(C)C(=O)c2nc(C)n(C3CCN(S(C)(=O)=O)CC3)c2C)cc1 | 85.8* | -12.1
O=C(Nc1ccc(C(F)(F)F)cc1[N+](=O)[O-])O[C@H]1[C@H](Cc2ccccc2)NS(=O)(=O)[C@H]2C[C@@H]3C=C[C@]12O3 | 65.0* | -4.6
Cc1cc(C2CCCN2C(=O)c2ccc(F)cc2)no1 (centres undefined) | 2.7 | 1.1
Oc1c(CN2CCN(Cc3ccc4cccnc4c3O)CC2)ccc2cccnc12 | 100.3* | -11.4
Nc1nc(Cn2nnc(-c3ccc(F)cc3)n2)nc(N2CCOCC2)n1 | 10.0 | -3.4
COc1ccc(-c2csc(Nc3ccccc3)[n+]2CC(O)c2ccc([N+](=O)[O-])cc2)cc1 (centres undefined) | 65.5* | 0.8
Cc1ccc(-c2ccc(/C=C/[N+](=O)[O-])o2)c(Br)c1 | 79.1* | 0.6
COc1ccc(S(=O)(=O)Nc2cc3sc(=O)oc3c3ccccc23)cc1 | 100.3* | 4.2
CC1=NN(c2ccccc2)C(=O)/C1=C/c1ccc(N(C)C)c(Br)c1 | 65.0* | 3.0
Cc1ccsc1-c1nc(-c2ccc3ncn(C)c3c2)no1 | -14.2 | -2.7
Cc1nc(NC(=O)c2ccc3c(c2)OCO3)sc1C | 8.8 | -3.0

Compound activity as filed in PubChem BioAssay.
